The target of assay [1] is Retinoic acid receptor alpha (Homo sapiens) (UniProt P10276). Put plainly: NVS_NR_hRARa_Agonist: NovaScreen (NVS) Nuclear Receptor Binding Assay for human Retinoic Acid Alpha Receptor Agonism (RAR) (AID 2283361). In a few lines:
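Agonist-mode TR-FRET binding format using extracted protein, measured at 2 h post-dosing. Initial duplicate single-point screen at 25 uM preceded concentration series for actives; activity was normalized to DMSO baseline.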

Assay [2] has as its target human Adenosine Transporter (Adot), SLC29A1 (gene 2030) (UniProt Q99808). Put plainly: NVS_TR_hAdoT: NovaScreen (NVS) Transporter Assay for human Adenosine Transporter (Adot) (AID 2283368). On the procedure: NVS_TR_hAdoT is a biochemical, single-readout assay that uses extracted gene-proteins from U937 in a cell-free assay. Measurements were taken 1 hour after chemical dosing in a 96-well plate.NVS_TR_hAdoT is one of one assay component(s) measured or calculated from the NVS_TR_hAdoT assay. It is designed to make measurements of radioligand binding, a form of binding reporter, as detected with scintillation counting signals by Filter-based radiodetection technology.Data from the assay component NVS_TR_hAdoT was analyzed into 1 assay endpoint. This assay endpoint, NVS_TR_hAdoT, was analyzed in the positive analysis fitting direction relative to DMSO as the negative control and baseline of activity. […] Furthermore, this assay endpoint can be referred to as a primary readout, because the performed assay has only produced 1 assay endpoint. […]
Binding assays used specific radioligands (tritiated, iodinated) with non-radioactive competitive displacement ligands in agonist or antagonist protocols (as indicated) and various reference compounds and inhibitors to titrate specific binding to receptors and transporters. Most enzyme assays (CYPs, kinases, phosphatases, proteases, HDACs) used recombinant protein and specific substrates (fluorescence mostly, some colorimetric and radioactive) and inhibitors, followed by a biochemical separation of substrate and product. […]

SMILES strings stand for the structures. Records with an inconclusive call do not appear. Activity calls are given as the source filed them. How the source made its calls: active means hit-call score of the fitted dose curve at least 0.9, where 1 is the maximum; inconclusive means response in the unintended direction; inactive means score below 0.9.

Our source for the AC50 values is PubChem BioAssay (EPA / NIEHS).

Sequence of Retinoic acid receptor alpha (Homo sapiens) (P10276 whole entry, looked up): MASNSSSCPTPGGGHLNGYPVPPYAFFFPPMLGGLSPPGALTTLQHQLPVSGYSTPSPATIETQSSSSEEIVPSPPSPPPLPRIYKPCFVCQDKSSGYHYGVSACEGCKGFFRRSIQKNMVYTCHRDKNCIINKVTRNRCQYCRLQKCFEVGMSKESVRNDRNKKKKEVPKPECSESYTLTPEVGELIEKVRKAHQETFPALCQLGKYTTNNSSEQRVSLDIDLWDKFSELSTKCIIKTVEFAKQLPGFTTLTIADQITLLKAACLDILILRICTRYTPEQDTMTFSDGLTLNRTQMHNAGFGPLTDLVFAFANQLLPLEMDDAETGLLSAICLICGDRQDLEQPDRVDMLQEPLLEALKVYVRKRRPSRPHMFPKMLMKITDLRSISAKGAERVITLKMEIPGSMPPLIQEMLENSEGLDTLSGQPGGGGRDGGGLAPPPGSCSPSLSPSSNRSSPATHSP
Sequence of human Adenosine Transporter (Adot), SLC29A1 (gene 2030) (Q99808 whole entry, looked up): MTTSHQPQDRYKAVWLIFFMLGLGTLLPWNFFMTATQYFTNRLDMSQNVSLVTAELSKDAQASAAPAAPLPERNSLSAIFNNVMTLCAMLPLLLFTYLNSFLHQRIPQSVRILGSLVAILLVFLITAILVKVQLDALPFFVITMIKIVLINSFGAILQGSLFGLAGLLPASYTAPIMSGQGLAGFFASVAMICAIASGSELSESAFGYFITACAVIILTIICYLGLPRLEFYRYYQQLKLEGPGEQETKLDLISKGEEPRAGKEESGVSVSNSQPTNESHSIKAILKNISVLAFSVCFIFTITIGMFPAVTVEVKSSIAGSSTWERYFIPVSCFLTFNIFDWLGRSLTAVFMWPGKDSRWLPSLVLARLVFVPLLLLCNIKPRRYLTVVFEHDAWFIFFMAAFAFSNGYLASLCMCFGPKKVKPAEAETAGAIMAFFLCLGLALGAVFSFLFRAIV

As usually defined, the AC50 is the midpoint of the concentration-response curve, whichever way the signal moves. In the case of `Cc1cc(C(=C2C=CC(=Nc3ccc(S(=O)(=O)O)cc3)C=C2)c2ccc(Nc3ccc(S(=O)(=O)O)cc3)cc2)cc(S(=O)(=O)O)c1N`, the AC50 in assay [1] was 17.5 µM (active).
As for `O=C1OC2(c3ccccc31)c1cc(I)c(O)c(I)c1Oc1c2cc(I)c(O)c1I`, the AC50 in assay [1] is 19.9 µM (active).
`CS(=O)(=O)c1ccc([C@@H](CC2CCCC2)C(=O)Nc2cnccn2)cc1Cl`: the AC50 in assay [2] was 25 µM (active).
